Laboratory results reported in PubChem BioAssay (EPA / NIEHS).
Records with an inconclusive call do not appear. Calls of active or inactive are those of the source. The calls were made as follows, unless noted: active = hit-call score of the fitted dose curve at least 0.9, where 1 is the maximum; inactive = score below 0.9.

Experiments:
[1] = read-out: Monocyte Chemoattractant Protein-1 (MCP1), CCL2 (gene 6347); test: BSK_LPS_MCP1: BioMAP Diversity Plus: LPS Assay for Monocyte Chemoattractant Protein-1 (MCP1) Biomarker Activity (AID 2283081); conditions: primary human HUVEC with PBMC; actives raise or lower the signal;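 as to AC50: co-culture stimulated with LPS; secreted MCP-1 protein quantified by ELISA in culture supernatant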
How it was run: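 Values derive from bidirectional fitting against DMSO of ELISA-measured MCP-1 in a human primary endothelial and mononuclear cell co-culture, 24 h after chemical addition under LPS activation.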

[2] = BSK_LPS_PGE2: BioMAP Diversity Plus: LPS Assay for Prostaglandin E2 (PGE2) Biomarker Activity (AID 2283082); conditions: primary human HUVEC with PBMC; actives raise or lower the signal;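 as to AC50: secreted prostaglandin E2 measured by ELISA in LPS-stimulated co-culture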
How it was run: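 LPS-activated HUVEC/PBMC co-culture; cmpd dosed, 24 h; PGE2 by ELISA; bidirectional fit vs DMSO; SRB (0.1%, TCA-fixed, 560 nm) in parallel plates for overt cytotox.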

[3] = read-out: Macrophage colony-stimulating factor (MCSF), CSF1 (gene 1435); test: BSK_LPS_MCSF: BioMAP Diversity Plus: LPS Assay for Macrophage colony-stimulating factor (MCSF) Biomarker Activity (AID 2283083); conditions: primary human HUVEC with PBMC; actives raise or lower the signal
How it was run: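 Bidirectional fit versus DMSO of ELISA-measured M-CSF in co-cultured human umbilical vein endothelial cells and PBMC, sampled 24 h after dosing.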

[4] = read-out: Tissue Factor, F3 (gene 2152); test: BSK_LPS_TissueFactor: BioMAP Diversity Plus: LPS Assay for Tissue Factor Biomarker Activity (AID 2283084); conditions: primary human HUVEC with PBMC; actives raise or lower the signal
How it was run: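 Read-out: CD142 ELISA, 24 h. System: LPS-driven human endothelial/PBMC co-culture. Analysis: up- or down-signal fitted against DMSO.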

[5] = read-out: Tumor necrosis factor (Homo sapiens) (UniProt P01375); test: BSK_LPS_TNFa: BioMAP Diversity Plus: LPS Assay for Tumour Necrosis Factor alpha (TNFa) Biomarker Activity (AID 2283085); conditions: primary human HUVEC with PBMC; actives raise or lower the signal
How it was run: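 Read-out is ELISA of TNFa in primary human endothelial cell–PBMC co-cultures at 24 h after compound. Activity in either direction was fitted against DMSO.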

[6] = read-out: Vascular cell adhesion molecule 1 (VCAM1), VCAM1 (gene 7412); test: BSK_LPS_VCAM1: BioMAP Diversity Plus: LPS Assay for Vascular cell adhesion molecule 1 (VCAM1) Biomarker Activity (AID 2283086); conditions: primary human HUVEC with PBMC; actives raise or lower the signal
How it was run: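 HUVEC + PBMC co-culture, LPS system; compound 24 h; VCAM-1 by ELISA; bidirectional fit vs DMSO control; parallel SRB (0.1%, TCA-fixed, 560 nm) for cytotoxicity.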

CD38, CD38 (gene 952) = test: BSK_SAg_CD38: BioMAP Diversity Plus: SAg Assay for CD38 Biomarker Activity (AID 2283087); conditions: primary human HUVEC with PBMC; actives raise or lower the signal
How it was run: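 Human HUVEC plus PBMC co-culture stimulated with superantigen; CD38 measured by ELISA 24 h after chemical dosing. Fluorescence read-out, bidirectional fit against DMSO; cytotoxicity tracked in parallel by SRB and Alamar Blue.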

CD40, CD40 (gene 958) = test: BSK_SAg_CD40: BioMAP Diversity Plus: SAg Assay for CD40 Biomarker Activity (AID 2283088); conditions: primary human HUVEC with PBMC; actives raise or lower the signal
How it was run: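 Endpoint derived by fitting increases or decreases versus DMSO controls. CD40 is detected by fluorescence ELISA in a human vascular co-culture of endothelium and PBMC at 24 h.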

[7] = read-out: Monocyte Chemoattractant Protein-1 (MCP1), CCL2 (gene 6347); test: BSK_SAg_MCP1: BioMAP Diversity Plus: SAg Assay for Monocyte Chemoattractant Protein-1 (MCP1) Biomarker Activity (AID 2283090); conditions: primary human HUVEC with PBMC; actives raise or lower the signal
How it was run: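 MCP-1 levels in the endothelial–PBMC SAg co-culture were quantified by ELISA at 24 h post-dosing; both increases and decreases versus DMSO scored. Cytotoxicity monitored by SRB total protein in parallel cultures.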

[8] = read-out: Monokine induced gamma interferon (MIG), CXCL9 (gene 4283); test: BSK_SAg_MIG: BioMAP Diversity Plus: SAg Assay for Monokine induced gamma interferon (MIG) Biomarker Activity (AID 2283092); conditions: primary human HUVEC with PBMC; actives raise or lower the signal
How it was run: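 Measures CXCL9 protein by ELISA in a human vascular primary-cell co-culture (umbilical vein endothelium with PBMC) 24 h after chemical addition. Activity is scored up or down from the DMSO control.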

[9] = BSK_SAg_PBMCCytotoxicity: PBMC Cytotoxicity Assessment in the BioMAP Diversity Plus: SAg Assay (AID 2283093); conditions: primary human HUVEC with PBMC;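 also: PBMC viability measured as Alamar Blue reduction fluorescence at 546/580 nm; fitted both ways against DMSO so a hit may be loss or gain of signal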;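 as to AC50: PBMC superantigen activated with SEB plus TSST-1 one hour after compound addition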
How it was run: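 HUVEC/PBMC co-culture; PBMC exposed to chemical 1 h before SEB and TSST-1 activation (20 ng/mL each), incubated 90 h, then Alamar Blue 6 h, fluorescence 546/580 nm. Bidirectional fit versus DMSO baseline.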

[10] = read-out: Interleukin-8 (IL8), CXCL8 (gene 3576); test: BSK_SAg_IL8: BioMAP Diversity Plus: SAg Assay for Interleukin-8 (IL8) Biomarker Activity (AID 2283094); conditions: primary human HUVEC with PBMC; actives raise or lower the signal
How it was run: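 ELISA read-out of IL-8 in a primary human vascular co-culture (umbilical vein endothelium plus PBMC), taken 24 h after compound addition. Values derive from bidirectional fits against DMSO negative controls.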

[11] = BSK_SAg_Proliferation: Cell Proliferation Assessment in the BioMAP Diversity Plus: SAg Assay (AID 2283095); conditions: primary human HUVEC with PBMC;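 also: relative cell number as total protein by SRB absorbance in sub-confluent culture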
How it was run: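 Cells (endothelium plus PBMC, human primary) were dosed with chemical, cultured 96 h, fixed in 10% TCA and stained with 0.1% SRB. Absorbance at 560 nm gave relative protein, fitted bidirectionally relative to DMSO.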

[12] = BSK_SAg_SRB: Viability Assessment in the BioMAP Diversity Plus: SAg Assay (AID 2283096); conditions: primary human HUVEC with PBMC;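 also: cells read one day after compound addition; hits may be either gain or loss of signal compared with DMSO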
How it was run: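 Human umbilical vein endothelial cells co-cultured with PBMC, read 24 h after compound dosing. Total protein measured by sulforhodamine B staining (0.1% SRB after 10% TCA fixation, absorbance 560 nm); bidirectional fit versus DMSO baseline.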

[13] = molecular target: human CYP1A2, CYP1A2 (gene 1544) (UniProt P05177); test: NVS_ADME_hCYP1A2: NovaScreen (NVS) CYP450-related Enzyme Activity (ADME) Assay for human CYP1A2 (AID 2283102; active = hit-call score of the fitted dose curve at least 0.9, where 1 is the maximum;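 also: fluorescence from turnover of a fluorogenic substrate by recombinant insect-cell CYP1A2; potency for inhibition since loss of fluorescence marks reduced CYP1A2 activity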)
How it was run: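 Inhibition scored as decrease in fluorescent product versus acetonitrile negative control. Enzyme: insect-cell recombinant human CYP1A2, substrate-specific, cell-free. Reading at 0.5 h; 10 uM duplicate initial screen with positive and negative controls on every plate.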

[14] = read-out: E-selectin (Homo sapiens) (UniProt P16581); test: BSK_SAg_Eselectin: BioMAP Diversity Plus: SAg Assay for Eselectin Biomarker Activity (AID 2283091); conditions: primary human HUVEC with PBMC; actives raise or lower the signal
How it was run: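 Endpoint values derive from bidirectional fitting relative to DMSO, using ELISA-measured E-selectin in a human vascular co-culture (umbilical vein endothelium plus PBMC) sampled 24 h after dosing.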

[15] = molecular target: human CYP1A1, CYP1A1 (gene 1543) (UniProt P04798); test: NVS_ADME_hCYP1A1: NovaScreen (NVS) CYP450-related Enzyme Activity (ADME) Assay for human CYP1A1 (AID 2283100; active = hit-call score of the fitted dose curve at least 0.9, where 1 is the maximum)
How it was run: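 Inhibition of recombinant CYP1A1 turnover was assessed fluorometrically in a biochemical format 1 h after compound exposure. Testing began at 10 uM in duplicate and progressed to concentration series reaching 20 uM, with on-plate positive and negative controls.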

Measured: AC50

Tumor necrosis factor (Homo sapiens), sequence (P01375 whole entry, looked up): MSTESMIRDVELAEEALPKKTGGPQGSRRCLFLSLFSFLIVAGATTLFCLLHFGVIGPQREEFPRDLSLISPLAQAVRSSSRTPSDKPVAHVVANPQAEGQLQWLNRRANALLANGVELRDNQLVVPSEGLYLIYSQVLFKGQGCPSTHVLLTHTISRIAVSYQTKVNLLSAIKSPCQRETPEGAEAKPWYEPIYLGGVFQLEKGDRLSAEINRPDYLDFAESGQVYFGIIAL
human CYP1A2, CYP1A2 (gene 1544), sequence (P05177 whole entry, looked up): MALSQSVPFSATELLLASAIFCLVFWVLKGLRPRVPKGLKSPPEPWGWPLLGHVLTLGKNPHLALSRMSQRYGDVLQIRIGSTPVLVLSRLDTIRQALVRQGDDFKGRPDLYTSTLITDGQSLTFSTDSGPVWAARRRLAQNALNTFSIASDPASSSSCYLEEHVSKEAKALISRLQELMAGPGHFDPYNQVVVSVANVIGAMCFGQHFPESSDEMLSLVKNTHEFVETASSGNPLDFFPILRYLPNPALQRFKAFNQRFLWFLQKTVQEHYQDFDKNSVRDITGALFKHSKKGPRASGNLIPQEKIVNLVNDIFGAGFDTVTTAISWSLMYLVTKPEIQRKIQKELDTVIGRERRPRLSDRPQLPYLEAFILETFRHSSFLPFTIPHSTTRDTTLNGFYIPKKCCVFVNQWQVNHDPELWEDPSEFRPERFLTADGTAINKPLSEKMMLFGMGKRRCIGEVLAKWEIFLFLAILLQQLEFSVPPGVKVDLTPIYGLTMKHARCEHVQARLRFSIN
human CYP1A1, CYP1A1 (gene 1543), sequence (P04798 whole entry, looked up): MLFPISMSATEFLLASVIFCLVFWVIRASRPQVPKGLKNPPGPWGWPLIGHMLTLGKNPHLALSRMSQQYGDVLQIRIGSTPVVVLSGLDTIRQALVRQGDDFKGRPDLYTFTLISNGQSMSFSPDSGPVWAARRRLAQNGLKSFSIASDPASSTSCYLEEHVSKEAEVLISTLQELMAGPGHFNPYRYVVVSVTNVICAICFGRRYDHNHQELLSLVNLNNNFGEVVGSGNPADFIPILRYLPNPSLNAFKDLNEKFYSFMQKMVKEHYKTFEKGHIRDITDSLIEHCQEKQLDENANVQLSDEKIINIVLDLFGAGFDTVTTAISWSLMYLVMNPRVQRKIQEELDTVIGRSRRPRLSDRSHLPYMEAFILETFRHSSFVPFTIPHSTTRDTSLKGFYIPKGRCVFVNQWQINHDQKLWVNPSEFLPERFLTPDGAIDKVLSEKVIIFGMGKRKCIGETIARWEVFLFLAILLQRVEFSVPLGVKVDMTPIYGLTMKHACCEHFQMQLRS
E-selectin (Homo sapiens), sequence (P16581 whole entry, looked up): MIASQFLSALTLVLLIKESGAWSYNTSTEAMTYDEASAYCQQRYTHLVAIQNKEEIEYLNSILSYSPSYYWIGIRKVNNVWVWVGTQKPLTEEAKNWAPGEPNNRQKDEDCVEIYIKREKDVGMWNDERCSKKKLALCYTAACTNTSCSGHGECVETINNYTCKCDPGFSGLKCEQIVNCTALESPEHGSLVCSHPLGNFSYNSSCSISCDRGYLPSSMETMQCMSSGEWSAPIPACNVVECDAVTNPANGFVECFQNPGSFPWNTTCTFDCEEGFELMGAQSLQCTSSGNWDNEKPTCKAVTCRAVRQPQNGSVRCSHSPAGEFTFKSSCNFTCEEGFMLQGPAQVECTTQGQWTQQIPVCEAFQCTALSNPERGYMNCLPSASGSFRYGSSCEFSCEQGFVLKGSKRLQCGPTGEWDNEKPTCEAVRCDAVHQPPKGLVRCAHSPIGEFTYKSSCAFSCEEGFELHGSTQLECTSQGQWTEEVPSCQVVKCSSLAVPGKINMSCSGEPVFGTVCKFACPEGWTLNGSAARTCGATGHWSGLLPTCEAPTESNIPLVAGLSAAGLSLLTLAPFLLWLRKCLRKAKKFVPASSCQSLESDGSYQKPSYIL

CCCCOC(=O)c1ccccc1C(=O)OCc1ccccc1
active: [2] 8.72 µM | [6] 10.7 µM | [10] 20 µM | [11] 20 µM | [12] 10.8 µM | [13] 6.71 µM
not listed: [14] | [15]
inactive: all other assays above

Oc1ccccc1Cl
not listed: [8] | [13] | [15]
inactive: all other assays above

CO[C@@H]1[C@H](OC(=O)NC(=O)CCl)CC[C@]2(CO2)[C@H]1[C@@]1(C)O[C@@H]1CC=C(C)C
inactive: [1] | [4] | [7] | [9] | [12]
active: [2] 6.2 µM | [3] 3.16 µM | [5] 10 µM | [6] 7.31 µM | CD38, CD38 (gene 952) 6.2 µM | CD40, CD40 (gene 958) 7.52 µM | [10] 2.58 µM | [11] 2.45 µM

OCCCl
not listed: [13] | [14] | [15]
inactive: all other assays above

C1=Cc2cccc3cccc1c23
not listed: [13] | [14] | [15]
inactive: all other assays above

CC(C)(OOC(C)(C)c1ccccc1)c1ccccc1
active: [1] 30.4 µM | [3] 32.5 µM | [5] 31.7 µM | [6] 30.7 µM | CD38, CD38 (gene 952) 33.5 µM | CD40, CD40 (gene 958) 31 µM | [7] 33 µM | [9] 27 µM | [10] 30.2 µM | [11] 16.4 µM | [12] 32.7 µM
inactive: [2] | [4]

Oc1ccc2ccc3cccc4ccc1c2c34
active: [1] 29.7 µM | [2] 4.03 µM | [3] 30.4 µM | [4] 34.4 µM | [5] 33 µM | [6] 35.3 µM | CD38, CD38 (gene 952) 16.5 µM | CD40, CD40 (gene 958) 23.3 µM | [7] 29.5 µM | [9] 8.38 µM | [10] 36.1 µM | [11] 6.09 µM | [12] 30.4 µM | [15] 2.84 µM | [13] 0.275 µM
